ChEMBL document CHEMBL3988442, “University of Dundee, Small-Polar-MMV Screening Library” (2021)
Among all 48,000 compounds or so, about 13,000 (27%) showed an effect of 50% or more. The list shows a part of the results.

These compounds were tested on Wolbachia pipientis (assay: Anti-Wolbachia Cell-Based Screen). Settings: 5 µM.
Format: functional
Set-up: scale not given: in the data most compounds retested in dose-response had high values
For COCC(=O)NC[C@H]1C[C@@H]2CCN1C[C@@H]2c1cc(-c2cccs2)nn1C, the “Percent Effect” value was -7.322%.
In the case of Cc1cccnc1CN1CCC2(CC(Nc3ccncn3)C2)C1 (configuration not stated), the “Percent Effect” value is reported as 130.7%.
For Cc1ccccc1CNC(Cn1cncn1)c1ccccc1 (configuration not stated), the “Percent Effect” value was 16.93%.
In the case of Cc1cccc(CN2C[C@@H]3CN(Cc4ccoc4)CCO[C@@H]3C2)n1.O=C(O)C(F)(F)F.O=C(O)C(F)(F)F.O=C(O)C(F)(F)F, the “Percent Effect” value is reported as -28.06%.
For Cc1nn(CCNC(C)Cn2ccnc2)c(C)c1Cl (configuration not stated), the “Percent Effect” value was -2.201%.
For CC(C)OC(=O)N1C[C@H]2CC[C@@H]1CN(Cc1cccnc1)C2, the “Percent Effect” value was -10.82%.
For COCCN1CCOCC2(C1)CN(C(=O)c1conc1C)CCO2.O=C(O)C(F)(F)F (configuration not stated), the “Percent Effect” value was 91.15%.
CC(=O)C1(c2ccccc2)CCN(C(=O)C2CNCCO2)CC1 (configuration not stated) was tested, and the “Percent Effect” value was 2.674%.
With Cc1cnn(CC(C)NCC(=O)NC2CCOCC2)c1 (configuration not stated) the “Percent Effect” value was 1.556%.
CCN1CCc2c(CNC(=O)c3nccn3C)cncc2C1.Cl.Cl.Cl was tested, and the “Percent Effect” value was 11.07%.
With Fc1ccccc1CO[C@@H]1C[C@H]2CN(c3ncccn3)CCN2C1.O=C(O)C(F)(F)F the “Percent Effect” value was -0.171%.
With CC[C@H]1CN2CC[C@H]1C[C@@H]2CNCc1cccc(C#N)c1 the “Percent Effect” value was 6.24%.
For O=C(NCCc1c[nH]cn1)c1ccccc1C1CCNC1 (configuration not stated), the “Percent Effect” value was -4.788%.
For CN1CCC(N2CCN3C(=O)NC[C@H]3C2)CC1, the “Percent Effect” value was -3.981%.
CCN1CCC2(COCc3c(C)nc(N4CCOCC4)nc32)C1 (configuration not stated) was tested, and the “Percent Effect” value was 5.011%.
With Cc1cc(CN2CC[C@H]3C[C@@H](c4nc(C5CC5)cs4)O[C@@H]3C2)no1 the “Percent Effect” value was 106.4%.
With Cc1cccc(CN2CCO[C@H]3[C@H](Oc4ccccn4)CC[C@@H]32)n1.O=C(O)C(F)(F)F.O=C(O)C(F)(F)F.O=C(O)C(F)(F)F the “Percent Effect” value was -5.124%.
For CNCCc1nc2cc(F)ccc2[nH]1.Cl.Cl, the “Percent Effect” value was -2.58%.
In the case of O=C(O)C(F)(F)F.O=C(O)C(F)(F)F.c1cnc(N2CC[C@@H]3CN(Cc4ccncc4)CCO[C@@H]3C2)nc1, the “Percent Effect” value is reported as -13.84%.
For COc1ccc(C2SCC(=O)Nc3ccsc32)cc1OC (configuration not stated), the “Percent Effect” value was -3.857%.
In the case of c1ccc(COC[C@H]2CC[C@H]3[C@H](CCN3Cc3ccco3)O2)nc1, the “Percent Effect” value is reported as 102.6%.
In the case of O=C(O)C(F)(F)F.O=C(O)C(F)(F)F.c1ccc(CO[C@@H]2C[C@H]3CN(c4ncccn4)CCN3C2)nc1, the “Percent Effect” value is reported as -5.237%.
For O=C(c1ccco1)N1CCN2C[C@H](Oc3cncnc3)C[C@H]2C1, the “Percent Effect” value was 1.787%.
O=S1(=O)C[C@@H]2[C@H](C1)N(Cc1ccoc1)CCN2Cc1ccncc1 was tested, and the “Percent Effect” value was -1.69%.
In the case of O=C(O)C(F)(F)F.O=C1[C@H]2CN(Cc3ccccc3)C[C@H]2CN1c1cncnc1, the “Percent Effect” value is reported as 5.118%.
In the case of O=C(O)C(F)(F)F.O=C(O)C(F)(F)F.c1cncc(CO[C@H]2CC[C@H]3[C@@H]2OCCN3C2CCOCC2)c1, the “Percent Effect” value is reported as -9.441%.
In the case of CC[C@H]1CN2CC[C@H]1C[C@@H]2CNC(=O)Nc1ccccc1, the “Percent Effect” value is reported as -4.877%.
In the case of c1ccc(COC[C@@]23CCC[C@@H]2CN(Cc2ccccn2)C3)nc1, the “Percent Effect” value is reported as -0.5697%.
For CC(C)N1CCO[C@H]2CN(C(=O)Cc3cccs3)C[C@H]21.O=C(O)C(F)(F)F, the “Percent Effect” value was 10.95%.
For Cc1nc(C(=O)N[C@H]2COC[C@@H]2N2CCCCC2)cs1, the “Percent Effect” value was 100.8%.
In the case of O=C(Nc1cccnc1)[C@@H]1C[C@H]2OCC[C@H]2N(Cc2ccsc2)C1.O=C(O)C(F)(F)F.O=C(O)C(F)(F)F, the “Percent Effect” value is reported as -12.16%.
COCCN1C[C@@H](C)[C@@]2(COCCN(C(=O)c3ccncc3)C2)C1.O=C(O)C(F)(F)F.O=C(O)C(F)(F)F was tested, and the “Percent Effect” value was 2.912%.
O=C(O)C(F)(F)F.O=C(O)C(F)(F)F.O=C1CO[C@@H]2CN(Cc3cccs3)C[C@H]2N1Cc1ccncc1 was tested, and the “Percent Effect” value was -4.405%.
With CS(=O)(=O)N[C@@H]1CN(Cc2ccncc2)C[C@@H]2CCCO[C@@H]21.O=C(O)C(F)(F)F.O=C(O)C(F)(F)F the “Percent Effect” value was -0.6746%.
For Cc1cccc(CN2CC[C@H]3[C@H]2CCN3C(=O)c2cnn(C)c2)n1.O=C(O)C(F)(F)F.O=C(O)C(F)(F)F, the “Percent Effect” value was -8.772%.
Cc1cccc(CO[C@@H]2C[C@H]3CN(c4ncccn4)CCN3C2)n1.O=C(O)C(F)(F)F.O=C(O)C(F)(F)F.O=C(O)C(F)(F)F was tested, and the “Percent Effect” value was -11.39%.
In the case of Cc1noc(C)c1CN1C[C@@H]2C[C@@H](C)O[C@@H]2C1.O=C(O)C(F)(F)F, the “Percent Effect” value is reported as 94.5%.
In the case of Cl.Cl.c1cnc(NCc2cncc3c2CCN(CC2CC2)C3)nc1, the “Percent Effect” value is reported as 93.82%.
In the case of Cc1cccc(CN2C(=O)C[C@H]3[C@@H]2CCN3Cc2ccco2)n1.O=C(O)C(F)(F)F.O=C(O)C(F)(F)F, the “Percent Effect” value is reported as 95.2%.
For Cc1cccc(CN2CC3C[C@]3(NC(=O)c3cccc(F)c3)C2)n1.O=C(O)C(F)(F)F (some centres not stated), the “Percent Effect” value was -4.676%.
O=C1NCC2(CCCN(Cc3ccncc3)C2)Oc2ccccc21 (configuration not stated) was tested, and the “Percent Effect” value was 106%.
For COCCO[C@@H]1C[C@H]2CN(C(=O)c3cccnc3)CCN2C1, the “Percent Effect” value was -1.303%.
CCOC(C)c1noc(CN(C)C(=O)C2C(C)(C)C2(C)C)n1 (configuration not stated) was tested, and the “Percent Effect” value was 12.97%.
With CCC(O)Cn1cc(C2=CCN(Cc3cc(O)nc(C)n3)CC2)cn1 (configuration not stated) the “Percent Effect” value was 5.407%.
Cc1ccc2c(c1)C1(CCNCC1)CC2NC(C)C.Cl.Cl (configuration not stated) was tested, and the “Percent Effect” value was -0.3898%.
Cl.Cl.O=C(N[C@H]1CN[C@H]2CCCO[C@H]21)c1cccnc1 was tested, and the “Percent Effect” value was -6.399%.
In the case of O=C(C[C@@H]1COC[C@H]2CN(C3CCC3)C[C@@H]12)NCc1cccnc1.O=C(O)C(F)(F)F.O=C(O)C(F)(F)F, the “Percent Effect” value is reported as 108.6%.
With CCCNC1(c2ccc(Cl)cc2)CCOCC1 the “Percent Effect” value was -6.475%.
For CCN1CC(=O)NCC12CCN(C(=O)c1ccno1)C2.O=C(O)C(F)(F)F (configuration not stated), the “Percent Effect” value was -6.47%.
With O=C(N1CCOCC1)[C@@]12CCO[C@@H]1CCN(Cc1ccncc1)C2.O=C(O)C(F)(F)F.O=C(O)C(F)(F)F the “Percent Effect” value was 97.63%.
For Cc1cccc(CN2CC[C@@H]3[C@@H]2CCN3C(=O)c2cnoc2C)n1, the “Percent Effect” value was -2.884%.
O=C1Nc2ccccc2CC12CCN(CCO)C2 (configuration not stated) was tested, and the “Percent Effect” value was -5.884%.
For NC(=O)C1CN(C(=O)Cc2cccnc2)CCN(C2CCOCC2)C1 (configuration not stated), the “Percent Effect” value was 108.4%.
For Cc1cccc(CN2CCC3(CCN(c4cccnc4)C3=O)C2)n1.O=C(O)C(F)(F)F.O=C(O)C(F)(F)F (configuration not stated), the “Percent Effect” value was -4.819%.
With Cc1cnc(N2CCOC3(CCCN(C)C3)C2)nc1.O=C(O)C(F)(F)F (configuration not stated) the “Percent Effect” value was -2.261%.
In the case of Cc1cccnc1CC(C)NC1Cc2ccccc2C1 (configuration not stated), the “Percent Effect” value is reported as -26.27%.
For Fc1ccc(CN2CCO[C@H]3[C@H](Oc4ccccn4)CC[C@@H]32)cc1.O=C(O)C(F)(F)F.O=C(O)C(F)(F)F, the “Percent Effect” value was -5.975%.
Cl.NCC1(c2cccc(Br)c2)CCOCC1 was tested, and the “Percent Effect” value was -3.113%.
CCCS(=O)(=O)N1CCc2c(COCC)cncc2C1.O=C(O)C(F)(F)F was tested, and the “Percent Effect” value was 0.2019%.
CCOCCN1C[C@H](C(=O)Nc2cccnc2)[C@@H]2CCO[C@@H]2C1.O=C(O)C(F)(F)F.O=C(O)C(F)(F)F was tested, and the “Percent Effect” value was 4.673%.
With Cc1cccc(CC(=O)N2CCCC(N(C)CCCN(C)C)C2)c1 (configuration not stated) the “Percent Effect” value was 81.85%.
With CN1CCC2(CC1)C(=O)N(c1cccnc1)c1ccc(F)cc12.Cl the “Percent Effect” value was -1.333%.
For c1ccc(O[C@H]2CC[C@H]3[C@H]2OCCN3Cc2nccs2)nc1, the “Percent Effect” value was -6.34%.
For C[C@@H]1CN(Cc2cccnc2)C[C@]1(C)O, the “Percent Effect” value was 104.9%.
With Cc1oncc1C(=O)N[C@@H]1CN(CC2CC2)C[C@@H]2CCCO[C@@H]21.O=C(O)C(F)(F)F the “Percent Effect” value was 91.11%.
In the case of CN(C[C@H]1CN2CC[C@H]1C[C@@H]2CNC(=O)c1ccco1)c1ccccc1, the “Percent Effect” value is reported as -3.253%.
COCC1CC2(CCN(Cc3ccccn3)CC2)CN1C(C)C (configuration not stated) was tested, and the “Percent Effect” value was -12.67%.
With Cc1ccccc1CC(C)NCc1c(C)nn(C)c1N1CCOCC1.Cl (configuration not stated) the “Percent Effect” value was 6.405%.
For CN(C)[C@@H]1CN(C(=O)Cc2ccsc2)[C@@H]2CCCO[C@H]12.O=C(O)C(F)(F)F, the “Percent Effect” value was 105.5%.
For COCC(=O)NC(C)Cc1cccc(Br)c1 (configuration not stated), the “Percent Effect” value was -14.37%.
In the case of COCCNC(=O)[C@H]1CN2CCC1C[C@@H]2Cn1cc(C(C)(C)C)nn1 (some centres not stated), the “Percent Effect” value is reported as -20.26%.
With CC(C)c1nc(N2CCN3CCCC3C2)c2cnn(C)c2n1 (configuration not stated) the “Percent Effect” value was 18.47%.
COc1ccccc1CC(C)N(C)CCS(C)(=O)=O (configuration not stated) was tested, and the “Percent Effect” value was -4.195%.
For Cc1ccc(CN2CC3(CCN(C(=O)c4cccnc4)C3)C2)o1.O=C(O)C(F)(F)F.O=C(O)C(F)(F)F, the “Percent Effect” value was 90.74%.
CC(C)N1CC[C@@H]2OC[C@H](C(=O)Nc3cccnc3)C[C@@H]2C1.O=C(O)C(F)(F)F.O=C(O)C(F)(F)F was tested, and the “Percent Effect” value was 84.8%.
For CN1C(=O)C2(CCN(Cc3cccnc3)CC2)c2cccc(F)c21.Cl, the “Percent Effect” value was 9.194%.
Cc1cccc(CN2C(=O)C[C@H]3[C@@H]2CCN3Cc2cccs2)n1.O=C(O)C(F)(F)F.O=C(O)C(F)(F)F was tested, and the “Percent Effect” value was 4.955%.
